Among the data in the supplement of paper PMC10681739 are TF binding intensity values, retold here.

In the assay the target is T1, ETS1 (UniProt P14921).
T1 sequence: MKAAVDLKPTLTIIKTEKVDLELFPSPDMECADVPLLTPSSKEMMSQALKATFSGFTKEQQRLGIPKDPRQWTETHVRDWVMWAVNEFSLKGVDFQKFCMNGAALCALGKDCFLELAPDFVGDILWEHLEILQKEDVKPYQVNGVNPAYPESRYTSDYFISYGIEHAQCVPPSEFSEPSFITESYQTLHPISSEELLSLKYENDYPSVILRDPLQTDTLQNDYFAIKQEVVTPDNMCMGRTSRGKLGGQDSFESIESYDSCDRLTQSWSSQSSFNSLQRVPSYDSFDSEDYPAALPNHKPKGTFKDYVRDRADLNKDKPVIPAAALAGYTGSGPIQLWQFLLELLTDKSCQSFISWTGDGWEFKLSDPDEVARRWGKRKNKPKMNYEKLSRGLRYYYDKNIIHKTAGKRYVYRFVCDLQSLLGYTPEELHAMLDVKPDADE
The assay is described as follows: TF binding intensity (PBM fluorescence), negative control probe (arbitrary fluorescence units); higher = stronger binding. Here is the method:
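gcPBM negative-control 36-bp genomic probes lacking TF binding sites. Each was incubated with recombinant human ETS1 or RUNX1 alone and detected by antibody fluorescence. Values are medians over replicate spots (4 spots for the ETS1-RUNX1 arrays, 3 for the ETS1-ETS1 array). The probes sit in constant array flanks that are not printed.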
For “AAACTAATCAGAATTTAACATCATACATAAATGGCA (protein concentration 10 nM)”, the TF binding intensity was determined as 116.

In turn, “CCCTTCGCCATTGCAGCCATGCCACCCCTCCTTCTC (protein concentration 10 nM)” displayed a TF binding intensity of 149.

The sequence “CAGTGCAGCTGTTTGCCATGTGGGCCCACACCACTG (protein concentration 10 nM)” gave a TF binding intensity of 126.

In turn, “CACACCCGCCTGTTACCCACATGCACAAGCAGTCTG (protein concentration 1 nM)” yielded a TF binding intensity of 449.

For “AGAAGCTTGGCTTGGTCTGCGCCTCCTCCCGTGCCT (protein concentration 10 nM)”, the TF binding intensity stood at 101.

For “GCAACACTCACTCAAACCACAGTAATCAAAAGGCAC (protein concentration 1 nM)”, the TF binding intensity came to 496.
